Experimental data as given in PubChem BioAssay AID743279 (National Center for Advancing Translational Sciences (NCATS), 2014).
Hit rate of the full screen: of about 360,000 compounds, about 17,000 (4.7%) were called active. About 5% were inconclusive and are not listed. Shown is part of a subset that was picked to be rich in actives. Values without a mark were called inactive. Rule as the data show it: active = activity change below about -50%; inconclusive = mostly about -30% to -49%; inactive = weaker than that.

Experiment: qHTS for Inhibitors of Inflammasome Signaling: IL-1-beta AlphaLISA Primary Screen
Conditions: THP-1 LPS/ATP IL-1B secretion, 16 h; at 57.5 µM, hits give low values
Outline: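 Secreted IL-1B measured by AlphaLISA bead assay after 16 h compound exposure of THP-1 cells; compounds (final up to 57.5 uM) added 1 h before LPS (250 ng/mL) and ATP (1.25 mM) stimulation; lower signal means less secretion.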
% is scaled to controls: 0 for no effect and ±100 for the full control effect.

Row | Structure (SMILES) | activity change
1 | Cc1ccc(CNC(=O)c2cccnc2Cl)cc1 | 55.4%
2 | N=c1oc2ccccc2cc1C(=O)NCc1ccccc1 | -22.4%
3 | C[C@@H]1CN([C@@H](C)CO)C(=O)c2cccc(NS(=O)(=O)c3ccc(F)cc3)c2O[C@H]1CN(C)C(=O)NC1CCCCC1 | 2.27%
4 | COc1ccc(NC(=O)c2ccco2)cc1NC(=O)c1ccc(C#N)cc1F | 52.7%
5 | NC1=NC(c2ccc([N+](=O)[O-])cc2)N(c2ccc(F)cc2)C(N)=N1 (stereo not drawn) | -52.3% (active)
6 | Cc1cc2nc(-c3ccco3)c(Cc3cccc(F)c3)n2c(C)c1Br | 5.29%
7 | CSc1ccccc1NC(=O)COC(=O)CCCOc1ccc(C)cc1 | 13.8%
8 | COc1cccc(C(NC(C)=O)c2nc(-c3cnc4ccccc4c3)cs2)c1 (stereo not drawn) | -1.76%
9 | COc1ccc(-c2cc3ncccc3cn2)cc1 | 15.7%
10 | CCN(CC)CCN(C(=O)c1cc(Cl)sc1Cl)c1nc2cc3c(cc2s1)OCO3 | 0%
11 | COC(=O)c1ccc2c(=O)n(CCN3CCOCC3)c(SCC(=O)Nc3cccc(OC)c3)nc2c1 | -19.5%
12 | CN(Cc1ccccc1)C(=O)[C@@H]1CCCN1C(=O)[C@@H]1CCCN1C(=O)c1c(F)cccc1F | 32.8%
13 | COc1cc(/C=C/C(=O)OCC(=O)Nc2cccc(Oc3ccccc3)c2)ccc1O | 15.2%
14 | CCC(C)CN1C(=O)CSCC1(C)C(=O)NCc1ccccc1 (stereo not drawn) | -5.63%
15 | COC(=O)[C@@]1(Cc2ccc(F)cc2)[C@H]2c3cc(C(=O)N(C)C)n(CCc4c[nH]c5ccc(OC)cc45)c3C[C@H]2CN1C(=O)c1ccccc1 | -25.7%
16 | C#CCOCCOCCOCCNc1nc(N2CCN(C(=O)[C@H](CCC(=O)O)n3cc(CN)nn3)CC2)nc(N2CCN(C(=O)[C@H](CCC(=O)O)n3cc(CN)nn3)CC2)n1 | 25.6%
17 | O=C(O)c1cccc2c1C(=O)N(C1CCCC1)C2 | -1.11%
18 | CCOc1ccc(OCc2cccc(C(=O)N(CC)CC)c2)cc1 | 0%
19 | O=S1(=O)CC(N2CCN(CCO)CC2)CN1Cc1cn(Cc2cccc(Cl)c2)nn1 (stereo not drawn) | 13.7%
20 | C=CS(=O)c1sc(Cl)c(N2CCOCC2)c1[N+](=O)[O-] (stereo not drawn) | -104% (active)
21 | CC(=O)c1cccc(-c2ccc(CN3C(CC(C)C)C(=O)N(Cc4cn(CC5CCCCC5)nn4)CCS3(=O)=O)cc2)c1 (stereo not drawn) | -9.9%
22 | COC(=O)c1c(C)[nH]c(C(=O)/C=C/c2ccc(Cl)cc2)c1C | -3.64%
23 | Clc1cccc(-c2nc(NCC3CCCO3)c3ccccc3n2)c1 (stereo not drawn) | -76.8% (active)
24 | CN(C)c1cccc(NC(=O)c2ccc(-c3ccc(F)c(F)c3)c3ccoc23)c1 | -82.3% (active)

Row | Structure (SMILES) | activity change
25 | COc1cc(C(=O)NCC2(c3ccccc3)CCCC2)ccc1OC(C)C | -0.814%
26 | NS(=O)(=O)c1ccc(CCNC(=O)CNC(=O)Cc2ccccc2)cc1 | 12.6%
27 | COc1ccc(NS(=O)(=O)c2cc(NC(=O)CC(=O)c3ccc([N+](=O)[O-])cc3)ccc2C)cc1 | -19.6%
28 | CC(OC(=O)c1ccccc1NCCO)C(=O)Nc1ccnn1C(C)C (stereo not drawn) | 0%
29 | Nc1[nH]c(C(=O)c2ccccc2)c(-c2ccc(Br)cc2)c1C(=O)NC1CC1 | 12%
30 | CCCn1nnnc1NC(=O)COc1ccc(Cl)cc1C | -5.09%
31 | CCN(CC)C(=O)C1CCCN(Cc2cccc(Cl)c2)C1 (stereo not drawn) | -7.01%
32 | CC1CCN(C2=NC(=O)/C(=C/c3ccc(O)cc3)S2)CC1 | -16.5%
33 | COc1ccc(-c2cc(C3CCN(c4ncccc4[N+](=O)[O-])CC3)[nH]n2)cc1 | -28.8%
34 | CC(C)CCNC(=O)c1cccnc1Sc1ccccc1 | -7.52%
35 | COc1cccc(/C=C2\SC(=S)N(CCCC(=O)N3CCOCC3)C2=O)c1 | -22.2%
36 | CC(=O)CC[C@@H](C)O[C@@H]1OC(C)[C@H](O)CC1O (stereo partly drawn) | 29.3%
37 | Cc1ccc(S(=O)(=O)N2CCOCC2)cc1NC(=O)COC(=O)c1cnccn1 | 2.75%
38 | Oc1ccc2ccccc2c1N=Nc1nccs1 | -98.3% (active)
39 | O=NN(CCCl)C(=O)NCCc1cccc[n+]1[O-] | 15%
40 | CSCCC(NC(=O)c1ccccc1)C(=O)N1CCCCCCC1 (stereo not drawn) | -20.8%
41 | O=C1[C@@H](c2ccccc2)[C@@H](c2ccccc2)N1c1cccnc1 | -68.8% (active)
42 | CCN1CCN(C(=O)CN(C)S(=O)(=O)c2ccc3ccccc3c2)CC1 | 20.4%
43 | Cc1c(C(=O)NCC(c2ccco2)N2CCCC2)oc2ccc(Cl)cc12 (stereo not drawn) | -25.2%
44 | COc1ccc(C(=O)Nc2ccc(C3(C#N)CCCC3)cc2)cc1OC | -55% (active)
45 | Cc1cccn2c(=O)c3cc(C(=O)NC4CCCCC4)sc3nc12 | -16.1%
46 | CN(C)c1ccc(/C=C/C(=O)c2ccc(O)cc2)cc1[N+](=O)[O-] | -97.8% (active)
47 | Cc1cc(-c2n[nH]c(=S)n2/N=C/C(Br)=C/c2ccccc2)n[nH]1 | -103% (active)
48 | CCCCc1ccc(S(=O)(=O)NC(=O)C2(C)CCN2C(=O)c2c(C)noc2C)cc1 (stereo not drawn) | 24.9%

Row | Structure (SMILES) | activity change
49 | Cc1ccc(-c2nc3ccc(Br)cn3c2Cc2ccccc2C(F)(F)F)cc1 | 16.5%
50 | COC(=O)CCCCCN1C(=O)NC(c2ccc(-c3ccccc3)cc2)C(C(=O)OCc2ccccc2)=C1C (stereo not drawn) | -1.28%
51 | Cc1cc2c(C)nc(N/N=C/c3ccccc3)nc2o1 | -78.8% (active)
52 | Cc1ccc2nc(-c3ccco3)c(Cc3cccc(Cl)c3)n2c1 | -21.3%
53 | CCOc1ccc(CCN2C(=O)c3cccnc3C2=O)cc1OCC | -0.139%
54 | CCCCCc1ccc(-c2cn(Cc3ccc4ccccc4c3)nn2)cc1 | -1.04%
55 | CCOC(=O)C1=C(c2ccc(OC)cc2)C(=O)c2ccccc2C1=O | -99% (active)
56 | CNC(=O)c1csc(-c2ccccc2)n1 | -4.77%
57 | N#CCc1c[nH]c2ccc([N+](=O)[O-])cc12 | -1.78%
58 | COc1ccc(NC(=O)CSc2nnnn2-c2cccc(OC)c2)cc1 | -9.12%
59 | NC(Cc1ccccc1)c1csc(Nc2cc(Oc3ccccc3)ncn2)n1 (stereo not drawn) | 0%
60 | CN(C)C(=O)c1nc2ccc(Cl)cn2c1CNCc1cccc(OC(F)(F)F)c1 | 32.2%
61 | Cc1ccc(NC(=O)N2CCC(c3nc4c(nnn4Cc4c(F)cccc4Cl)c(=O)[nH]3)CC2)cc1 | -69% (active)
62 | Cc1onc(-c2ccccc2)c1-c1nnc(COC(=O)c2ccc(N(C)C)cc2)o1 | 21.8%
63 | CCOC(=O)C1C(C)C(C(C)(C)C)N(S(=O)(=O)c2ccc(C)cc2)C1c1ccccc1 (stereo not drawn) | -15.7%
64 | CCOc1cccc(=O)c2c(C)n(CC3CCCO3)c(C)c12 (stereo not drawn) | 13.1%
65 | Brc1c(CSc2nncc3ccccc23)nc2ccccn12 | -74% (active)
66 | OCCc1ccc(NCCc2ccco2)cc1 | -19.5%
67 | CCCCCn1nnnc1-c1nc2cc3ccccc3cc2[nH]c1=O | 1.49%
68 | Cc1nn(-c2ccccc2)c(Cl)c1/C=N/NC(=O)c1nn(C)cc1[N+](=O)[O-] | -65.7% (active)
69 | Cc1cccc(CC2(O)C(=O)Nc3ccccc32)n1 (stereo not drawn) | 12.5%
70 | Cc1ccc(SC(=O)COc2ccc(C)c(C)c2)cc1 | -70% (active)
71 | CC1(C(=O)NCc2ccc3c(c2)OCO3)CCN1C(=O)Cc1cccc2ccccc12 (stereo not drawn) | -20.8%
72 | COC(=O)[C@H](CCSC)NC(=O)Nc1ccc(OC)cc1 | 16.7%

Row | Structure (SMILES) | activity change
73 | O=C(c1ccc(Cl)c(S(=O)(=O)N2CCCCCC2)c1)N1CCN(c2ccc(O)cc2)CC1 | -10.9%
74 | COc1ccc(C(=O)CCC(=O)Nc2ccc(Cl)cc2)cc1 | 4.81%
75 | COc1cc(C=C(OC(C)=O)c2ccc3c(c2)OCO3)cc(OC)c1OC | 24.5%
76 | CCCN1CCn2c3c(c4cc(Br)ccc42)CCCC31 (stereo not drawn) | 42.1%
77 | O=C1CCCC2=C1C(c1ccccc1)n1c(s/c(=C/c3cccc(F)c3)c1=O)=N2 (stereo not drawn) | 2.6%
78 | CN(c1ccc(O)cc1)c1nc(-c2cccnc2)cs1 | 40.3%
79 | Cc1ccc(C(=O)/C=C/c2c(C)nn(-c3ccccc3)c2Cl)cc1 | -95% (active)
80 | CCN(C(=O)Nc1cccc2ccccc12)c1ccccc1 | 12.7%
81 | COc1ccc(NC(=O)C2Cc3c(-c4ccc(Cl)cc4)ccnc3O2)cc1 (stereo not drawn) | -7.31%
82 | CC(=O)c1nc2ccccc2n1Cc1ccccc1 | 24.8%
83 | CCCCCCCCOC1OC(CO)C(O)C(O)C1NC(C)=O (stereo not drawn) | 48.8%
84 | CC1(C)OC(=O)C2=C(C[C@@H](C3CCCCC3)O[C@@H]2c2ccc(Cl)cc2)O1 | 0%
85 | O=C(/C(=C/c1cccc(Cl)c1)c1nc2ccccc2[nH]1)c1ccccc1 | -95.6% (active)
86 | COc1cccc(CN(C)C(=O)CC23CC4CC(CC(C4)C2)C3)c1OC | -55.8% (active)
87 | CCCCCOC(=O)c1ccc(N2C(=O)C3C4C=CC(C4)C3C2=O)cc1 (stereo not drawn) | -71.4% (active)
88 | O=C(Nc1ccc(S(=O)(=O)Nc2ccccn2)cc1)c1ccccc1 | inactive
89 | CCCSC(=S)NC1CCS(=O)(=O)C1 (stereo not drawn) | -105% (active)
90 | Cc1ccc(-c2noc(CSc3nnnn3-c3ccccc3)n2)cc1 | -64.8% (active)
91 | O=C(NCc1ccccc1)c1onc(CSc2ccncc2)c1C(=O)NCc1ccccc1 | 39.9%
92 | COCCCn1cc(CN2CC(N(C)C)CS2(=O)=O)nn1 (stereo not drawn) | 21.9%
93 | COc1ccc(-n2nc3c(N4CCC(C(=O)NCc5ccccc5)CC4)nnc(C)c3c2C)cc1 | -9.21%
